From PubChem
Mm-Cpn inhibitor: inhibitors of Methanococcus maripaludis chaperonin TRiC (MmCpn). AID 504842. purified Mm-Cpn ATPase, ADP Transcreener TR-FRET. 330,000 tested, 0.031% active. Potency, µM (series often up to 76.9 µM), for the others: top-dose activity, negative = inhibition, usual class: inhibitors; note: potency is the fitted concentration of half-maximal effect; nearly all actives have a fitted effect of over 80% in size
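ATPase read-out: TR-FRET ADP immunoassay (anti-ADP Eu cryptate vs ADP-d2), ex 320 nm, em 590/665 nm; signal drops as ADP forms. Enzyme 25 nM, ATP 10 uM, 30 min at 37°C after 10 min compound preincubation.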
G9a block: G9a (human) methyltransferase inhibition | G9a H3K9 monomethylation, AlphaScreen, 2 h | Potency, µM (titrated, usually from 102 µM), for the others: at the highest dose activity, negative = inhibition, actives largely listed as inhibitors | 350,000 tested, 8.8% active | AID 504332; note: potency is the fitted concentration of half-maximal effect; nearly all actives have a fitted effect of over 75% in size
Target sequence (Q96KQ7 913-1193 limits assumed): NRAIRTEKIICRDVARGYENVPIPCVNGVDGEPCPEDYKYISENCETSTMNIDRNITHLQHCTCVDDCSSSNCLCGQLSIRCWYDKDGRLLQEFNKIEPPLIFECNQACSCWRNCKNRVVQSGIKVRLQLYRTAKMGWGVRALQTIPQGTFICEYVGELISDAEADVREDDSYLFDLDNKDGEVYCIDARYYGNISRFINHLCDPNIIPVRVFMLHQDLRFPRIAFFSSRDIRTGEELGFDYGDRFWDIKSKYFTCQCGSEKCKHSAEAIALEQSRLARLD
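Quantitative HTS format: methyltransferase activity on a biotin-tagged H3K9 peptide is measured by AlphaScreen, using a rabbit anti-monomethyl-H3K9 antibody with streptavidin donor and anti-IgG acceptor beads. Final levels are 20 nM enzyme, 500 nM peptide, 20 uM SAM; 2 h RT.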
VDR inhibitor: vitamin D3 receptor (human) inhibition | P11473 | VDR-SRC2-3 peptide fluorescence polarization, 2 h | Potency, µM, inactives show max response, negative = inhibition, hits mostly inhibitors | 400,000 tested, 0.93% active | AID 504847; note: potency is the fitted concentration of half-maximal effect
Target sequence (P11473 whole entry, looked up): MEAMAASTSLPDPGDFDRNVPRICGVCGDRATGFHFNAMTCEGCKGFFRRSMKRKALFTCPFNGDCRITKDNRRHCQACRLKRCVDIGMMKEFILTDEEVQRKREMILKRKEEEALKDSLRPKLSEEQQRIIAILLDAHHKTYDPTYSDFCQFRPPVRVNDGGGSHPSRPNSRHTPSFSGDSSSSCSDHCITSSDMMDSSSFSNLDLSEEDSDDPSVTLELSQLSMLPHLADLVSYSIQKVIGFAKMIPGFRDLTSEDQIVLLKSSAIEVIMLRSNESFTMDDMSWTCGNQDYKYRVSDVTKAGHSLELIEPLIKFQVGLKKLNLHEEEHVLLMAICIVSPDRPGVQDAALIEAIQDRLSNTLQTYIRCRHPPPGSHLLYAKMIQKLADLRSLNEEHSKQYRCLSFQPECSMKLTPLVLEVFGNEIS
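After 23 nl compound addition and a short centrifugation, plates sat for 2 hours at ambient temperature; polarization of fluorescence then indicated loss of VDR binding to peptide SRC2-3.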
PLK1 PBD inh: PLK1 (human) polo-box domain binding inhibition; 360,000 tested, 2.8% active; AID 720504; Plk1 PBD binding of FITC phosphopeptide, fluorescence polarization; Potency, µM, for inactives: max response, negative = inhibition, hits mostly inhibitors; P53350; note: potency is the fitted concentration of half-maximal effect; series mostly up to about 57 µM; nearly all actives have a fitted effect of over 65% in size
Sfp PPTase inh: Sfp phosphopantetheinyl transferase inhibition; Potency, µM, inactives show largest response in the series, negative = inhibition, hits mostly inhibitors; 310,000 tested, 3.5% active; AID 1490; Biochemical Sfp PPTase activity, qHTS; Q9F4F7;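 note: the enzyme is Sfp with the accession as filed and its product quenches rhodamine fluorescence; potency is the fitted concentration of half-maximal effect; 0% = enzyme reaction without inhibitor and -100% = no enzyme wells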
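With Hepes-Na pH 7.6 buffer containing 10 mM MgCl2, Sfp (15 nM) modified BHQ-2-YbbR (12.5 uM) using rhodamine-CoA (5 uM). Two reads 30 minutes apart at 525/598 nm yielded each well's rate.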
CCT modulator: changes cytosolic chaperonin activity; purified chaperonin ATPase assay, HTRF ADP detection, 30 min; activity change, % (test concentration not listed), hits read low; 360,000 tested, 0.3% active; in the data active = activity change below about -30%
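TRiC at 40 or 20 nM final (batch-dependent) in 30 mM Tris pH 7.4, 100 mM KCl, 5 mM MgCl2, 1 mM DTT, with compound at single 76 uM and 10 uM ATP, 30 min at 37 deg C. ADP detected by HTRF Transcreener, 665/615 ratio.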
* = called active by the depositor; ? = inconclusive; . = not tested or not shown; ! = repeats disagree; [ ] = another dose, or the depositor's remark. This is a sample that favours compounds with a hit; in the whole collection about 10% have one here. Unless noted, calls come from the whole dose curve; as a rule, active = well fitted curve in the direction sought with a large enough effect; inconclusive = small, poorly fitted or top-dose-only effect, or another doubt; inactive = no such curve, though single readings can be large; an effect the other way counts as inactive or inconclusive. Unless noted, % is set by controls: 0 for no effect and ±100 for the full control effect.

SMILES	Mm-Cpn inhibitor	G9a block	VDR inhibitor	PLK1 PBD inh	Sfp PPTase inh	CCT modulator
O=[N+]([O-])c1ccc(Sc2nccn2Cc2ccccc2)c([N+](=O)[O-])c1	1%	45µM*	-27%	-12%	-3%	-2
Cc1ccc(N2CC(C(=O)Nc3nnc(SCCC4OCCO4)s3)CC2=O)cc1 (stereo not drawn)	-4%	13µM*	-21%	-20%	4%	-3
O=C(CNC(=O)c1nc[nH]c1C(=O)N1CCc2ccccc2C1)OCc1ccccc1	2%	10%	79µM*	19µM*	1%	-4
Cc1cccc(NC(=O)Cn2nnc(C(=O)Nc3ccccc3Br)c2N)c1C	.	-5%[59 µM]	1%	.	.	.
Cc1nnc(SCC(=O)NCc2ccco2)[nH]c1=O	1%	50µM*	5%	-12%	56µM*	-1
CCS(=O)(=O)NC(C)C(c1cccs1)N1CCN(c2ccc(OC)cc2)CC1 (stereo not drawn)	2%	14µM*	-11%	5%	0%	0
O=C(O)Cn1ccc2ccccc21	-10%	23%[12.7 µM]	-2%	-7%	-18%	-1
C=CCn1c(-c2cccc(OCC)c2)n[nH]c1=S	-2%	8.9µM*	13%	-14%	-4%	2
Cc1ccc(C(=O)NNc2c3ccccc3nc3ccccc23)cc1	2%	18µM*	2%	-4%	25µM*	0
Cn1cc(S(=O)(=O)N2CCCCCC2)cc1C(=O)N1CCN(c2ccccc2F)CC1	.	4%[59 µM]	9%	.	.	.
Oc1ccc(/C=N/N(Cc2ccccc2)c2ccccc2)c(O)c1O	3%	28µM*	2%	?	56µM*	-1
O=C(O)c1cc(-c2ccc(/C=C3/SC(=S)N(Cc4ccccc4)C3=O)o2)ccc1Cl	0%	13µM*	-20%	-5%	50µM*	1
COC1CCN(Cc2c(C(=O)N3CCc4ccccc4C3)nc3ccc(Cl)cn23)CC1	-4%	.	7%	4%	8%	1
CCOC(=O)C1CCN(Cc2ccccc2C)CC1	-2%	?	-1%	-5%	13%	2
Cc1ccccc1CNC(=O)c1ccc2c(c1)c(C)c(C)n2C	.	?	6%	.	.	.
N#C/C(=C\c1ccc(-c2ccc(Cl)c(C(=O)O)c2)o1)c1nc2ccccc2[nH]1	0%	-25%[59 µM]	-14%	.	.	.
Cc1cc(Cl)ccc1NC(=O)CCn1nc(C)c2c(C)n(-c3ccccc3)nc2c1=O	.	-41%[59 µM]	3%	.	.	.
O=C(CSc1nc2ccccc2n1CC(=O)N1CCOCC1)N1CCCC1	-1%	-47%[59 µM]	11%	-6%	9%	0
CC(C)CN(C(=O)CSc1nnc(-c2ccco2)o1)c1c(N)n(Cc2ccccc2)c(=O)[nH]c1=O	2%	-29%	-7%	?	79µM*	-2
CCOC(=O)N/N=C/c1ccc(N2CCOCC2)s1	-3%	40µM*	0%	-12%	-21%	0
COc1cccc(N2CCN(C(=O)CCCn3c(=O)[nH]c4ccc(Br)cc4c3=O)CC2)c1	.	?	2%	.	.	.
CN(C)S(=O)(=O)c1ccc(Cl)c(NC(=O)COC(=O)c2ccc(O)cc2)c1	0%	-3%	-12%	56%	0%	0
S=C(NN=C1CCCCCC1)Nc1ccc(Cl)cc1	0%	28µM*	28%	-7%	-5%	1
O=C1c2cccc([N+](=O)[O-])c2C(=O)N1CCO	-4%	-37%	-1%	-17%	7%	0
CC(/C=N/Nc1nc(C)cc(=O)[nH]1)=C\c1ccccc1	-6%	?	-4%	-11%	-1%	1
SMILES	Mm-Cpn inhibitor	G9a block	VDR inhibitor	PLK1 PBD inh	Sfp PPTase inh	CCT modulator
Cc1ccccc1NC(=O)CN1C(=O)C2C3CC(C(Br)C3Br)C2C1=O (stereo not drawn)	1%	5µM*	79µM*	4.7µM*	56µM*	1
Cc1ccc2c(c1)N(C(=O)Nc1cccc3c1CCCC3)CC(C)O2 (stereo not drawn)	.	-2%[59 µM]	-2%	.	.	.
Fc1ccc(Cn2nnnc2C(c2cccs2)N2CCN(C3CCCCC3)CC2)cc1 (stereo not drawn)	-2%	.	-10%	6%	9%	0
CC1CCN(C2=C(NS(=O)(=O)c3ccc(Cl)cc3)C(=O)c3ccccc3C2=O)CC1	-1%	5.6µM*	-9%	-10%	-2%	1
CCCOc1ccc(N2C(=O)C3ON(c4ccccc4)C(CCC)C3C2=O)cc1 (stereo not drawn)	1%	40µM*	-17%	-4%	5%	2
COc1cccc(CN2CCC(C(=O)N3CCN(Cc4ccc5c(c4)OCO5)CC3)CC2)c1OC	-1%	1%	15%	-7%	18%	0
Cc1ccc(C(=O)COC(=O)CCN2C(=O)C3C4CCC(C4)C3C2=O)cc1[N+](=O)[O-] (stereo not drawn)	0%	4%	-14%	-10%	9%	-2
O=C(c1ccc2c(c1)OCO2)N1CCN(c2ccc(Cl)cc2)CC1	1%	-1%[59 µM]	-3%	-2%	-16%	0
CCc1ccc(Nc2nnc(SCC(=O)Nc3cccc(S(=O)(=O)NC4=NCCCCC4)c3)s2)cc1	-1%	6.3µM*	-14%	-7%	4%	1
COc1ccc(CNCc2cccc(OC)c2OC)cc1Br	-2%	10µM*	8%	-11%	-20%	-3
CC(=O)N1CN(Cc2ccccn2)Cc2c1sc1c2CCCC1	-2%	?	-8%	-17%	45µM*	2
C[C@@H]1NC(=O)[C@H](CCC(=O)O)NC(=O)c2cc([N+](=O)[O-])cc(F)c2NCCC[C@@H](C(N)=O)NC1=O	-1%	79µM*	-3%	-12%	7%	-4
O=C(CCn1cnc(-c2ccccc2)c1-c1ccccc1)N/N=C/c1ccc(O)cc1	3%	?	-9%	?	-12%	-1
CCOc1ccccc1C(=O)N/N=C/c1cccc2cccnc12	0%	43%[0.501 µM]	-9%	-7%	89µM*	-5
COc1ccccc1/C=C\C(=O)NCC(=O)N/N=C(/C)c1cccc([N+](=O)[O-])c1	0%	79µM*	12%	4%	5%	1
CCCn1c(SCc2nc(-c3ccc(OC)c(OC)c3)no2)nnc1-c1ccccc1	.	2%[59 µM]	13%	.	.	.
Cc1cc(C)cc(NS(=O)(=O)c2ccc3[nH]cc(C(=O)N4CCc5ccccc54)c(=O)c3c2)c1	0%	-3%[59 µM]	-2%	2%	-7%	1
